Consider 14 compounds from PubChem BioAssay.

A short description of test [1]: liver-stage malaria parasite growth inhibition, primary screen, cell-based, HepG2, luciferase luminescence, HepG2 viability (AID 624349).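 Note: 100% = mean of DMSO negative control wells on the same plate.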 Conditions: P. berghei liver stage in HepG2, luciferase luminescence, concentration not given here; parasite load remaining: stronger effect = lower value; viability: measured here: HepG2 viability without parasites.
Test [2] is described as follows: differential killing of epithelial or mesenchymal cells, primary screen, imaging, PC-3E GFP, TEM4-18 mCherry, co-culture (AID 1345086;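 active = compounds killing one labelled cell type while sparing the other, by normalised counts and ratio limits, not self-fluorescent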;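 for all read-outs here: cells exposed to compound for 72 h before imaging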;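 for red/green cell ratio (normalised): normalised mesenchymal count divided by normalised epithelial count so high means epithelial killing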). Conditions: imaging cell counts, at 1 µM; for red/green cell ratio (normalised): actives lie on both sides, counts scaled to control wells, 1 = unselective.
Test [3] can be described thus: sensitizers of A549 cells to miR-34 induction, primary screen, imaging, A549 dox-inducible miR-34, nuclei and caspase counts (AID 1347080;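 active = compounds whose cell count with miR-34 switched on is under 0.7 times the count with it off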). As to conditions: A549 miR-34 inducible, Hoechst nuclei count, 48 h.
[4] abbreviates: measured here: epithelial PC-3E GFP cell survival.
[5] abbreviates: measured here: mesenchymal TEM4-18 mCherry cell survival.
Setting [6] is: stronger effect = lower value, cell number ratio, induced over uninduced.
Setting [7] is: measured here: relative caspase fold change +Dox/-Dox.
[8] abbreviates: measured here: total cells with miR-34 induction, stronger effect = lower value.
[9] abbreviates: measured here: total cells without miR-34 induction.

Where “and” joins values, the source holds several entries; their conditions need not be identical. Identical values can stand only once. Calls of active or inactive are those of the source. Cut-off read from the data, not from the text of the source, unless noted: active = parasite load remaining mostly below about 12% (no sharp cut-off); inactive = mostly above about 10%. Square brackets hold non-standard residues; d marks the D form. Peptide text beside a SMILES is read from it. Orn = NCCC[CH](N)C(=O)O

Take `O=C(N[C@@H](CO)[C@H](O)c1ccc([N+](=O)[O-])cc1)C(Cl)Cl`: in test [1], the parasite load remaining was 85.6% (inactive) and 68.5% (inactive). Moreover, in test [1], the viability is 77.9% and 95.2%. In test [2], the red/green cell ratio (normalised) is 0.9 (inactive). The figures for the normalised cell number in test [2] (setting [4]) and in test [2] (setting [5]) were 1.15 and 1.04, respectively. Further, the fold change in test [3] (setting [6]) is 1 (inactive); in test [3] (setting [7]), 1.84. Further, the cell count in test [3] (setting [8]) and in test [3] (setting [9]) was 11600 in each case.
For the compound `NC[C@H]1O[C@H](OC2[C@@H](N)C[C@@H](N)[C@H](O[C@H]3O[C@H](CO)[C@@H](O)[C@H](N)[C@H]3O)[C@H]2O)[C@H](O)[C@@H](O)[C@@H]1O` (stereo partly specified), in test [1], the parasite load remaining is 92.2% (inactive) and 70.3% (inactive). Besides, the viability in test [1] is 72.7% and 101%. Besides, in test [2], the red/green cell ratio (normalised) is 1.25 (inactive). Also, the normalised cell number in test [2] (setting [4]) turned out to be 0.64; in test [2] (setting [5]), 0.8. Further, the fold change is 0.877 (inactive) in test [3] (setting [6]) and 2 in test [3] (setting [7]). The cell count stood at 11500 in test [3] (setting [8]) and 13200 in test [3] (setting [9]).
Turning to `CC(C)(C)NC(=O)[C@H]1CCC2C3CCC4NC(=O)C=C[C@]4(C)C3CC[C@@]21C` (stereo partly specified), the parasite load remaining in test [1] was 30.5% (inactive). For the same compound, the viability in test [1] was determined as 97.9%. In addition, the red/green cell ratio (normalised) in test [2] was 1.12 (inactive). Also, the normalised cell number worked out at 0.62 in test [2] (setting [4]) and 0.69 in test [2] (setting [5]). In addition, the results for the fold change in test [3] (setting [6]) and in test [3] (setting [7]) were 0.895 (inactive) and 2.7, respectively. The cell count in test [3] (setting [8]) was 11000; in test [3] (setting [9]) it was 12300.
As to `CC(C)(O/N=C(\C(=O)N[C@@H]1C(=O)N2C(C(=O)[O-])=C(C[n+]3ccccc3)CSC12)c1csc(N)n1)C(=O)O` (stereo partly specified), the parasite load remaining in test [1] is 57.9% (inactive). The viability in test [1] came out at 101%. Also, in test [2], the red/green cell ratio (normalised) is 0.74 (inactive). Further, the normalised cell number in test [2] (setting [4]) is 1.28; in test [2] (setting [5]) it was 0.94. Besides, the fold change in test [3] (setting [6]) was 0.922 (inactive); in test [3] (setting [7]), 3.92. In addition, the cell count is 12200 in test [3] (setting [8]) and 13200 in test [3] (setting [9]).
As to `CCCCC(=O)O[C@]1(C(=O)CO)CCC2C3CCC4=CC(=O)CC[C@]4(C)C3[C@@H](O)C[C@@]21C` (stereo partly specified), the parasite load remaining in test [1] was 79% (inactive). Further, in test [1], the viability was 98.3%. In addition, the red/green cell ratio (normalised) in test [2] is 1.41 (inactive). In addition, the normalised cell number in test [2] (setting [4]) came out at 0.69; in test [2] (setting [5]), 0.97. Further, the fold change in test [3] (setting [6]) is 0.833 (inactive); in test [3] (setting [7]), 3.05. The cell count amounted to 7620 in test [3] (setting [8]) and 9140 in test [3] (setting [9]).
For `O=C1O[C@H](C(O)CO)C(O)=C1O` (stereo partly specified), in test [1], the parasite load remaining is 82.7% (inactive) and 21.4% (inactive). Further, in test [1], the viability was 69.6% and 79.3%. The red/green cell ratio (normalised) in test [2] was 1.21 (inactive). The normalised cell number in test [2] (setting [4]) was 1.04; in test [2] (setting [5]) it was 1.26. Further, the values for the fold change in test [3] (setting [6]) and in test [3] (setting [7]) were 0.918 (inactive) and 4.48, respectively. Besides, the cell count in test [3] (setting [8]) came out at 12000; in test [3] (setting [9]), 13100.
In the case of `CCN[C@@H]1C[C@H](N)[C@@H](O[C@H]2OC(CN)=CC[C@H]2N)[C@H](O)[C@H]1OC1OC[C@](C)(O)[C@H](NC)[C@H]1O` (stereo partly specified), the parasite load remaining in test [1] is 81% (inactive). Also, the viability in test [1] is 99.2%. In test [2], the red/green cell ratio (normalised) was 0.96 (inactive). The normalised cell number in test [2] (setting [4]) is 1.05; in test [2] (setting [5]), 1. The fold change is 0.763 (inactive) in test [3] (setting [6]) and 6.26 in test [3] (setting [7]). Also, the cell count in test [3] (setting [8]) was 8580; in test [3] (setting [9]), 11200.
As for `CC1C/C=C/C=C/C=C/C=C/C(O[C@@H]2O[C@H](C)[C@@H](O)[C@H](N)[C@@H]2O)CC2OC(O)(CC(O)CC3OC3/C=C/C(=O)O1)CC(O)C2C(=O)O` (stereo partly specified), the parasite load remaining in test [1] was 78.2% (inactive). Further, the viability in test [1] was determined as 102%. Also, in test [2], the red/green cell ratio (normalised) was 1.02 (inactive). For the same compound, the normalised cell number in test [2] (setting [4]) came to 1.04; in test [2] (setting [5]) it was 1.06. Further, the results for the fold change in test [3] (setting [6]) and in test [3] (setting [7]) were 0.858 (inactive) and 2.95, respectively. For the same compound, the results for the cell count in test [3] (setting [8]) and in test [3] (setting [9]) were 11800 and 13800, respectively.
On to `CC(C)CC1NC(=O)C(CCCN)NC(=O)C(C(C)C)NC(=O)C2CCCN2C(=O)C(Cc2ccccc2)NC(=O)C(CC(C)C)NC(=O)C(CCCN)NC(=O)C(C(C)C)NC(=O)C2CCCN2C(=O)C(Cc2ccccc2)NC1=O` (stereo unspecified) (cyclo(FPV[Orn]LFPV[Orn]L); configuration not given here), for which the parasite load remaining in test [1] is -0.175% (inactive). Also, the viability in test [1] turned out to be 12.4%. The red/green cell ratio (normalised) in test [2] is 0.94 (inactive). Besides, the normalised cell number stood at 0.39 in test [2] (setting [4]) and 0.37 in test [2] (setting [5]). For the same compound, the fold change in test [3] (setting [6]) is 0.889 (inactive); in test [3] (setting [7]), 1.03. For the same compound, the cell count came to 2080 in test [3] (setting [8]) and 2340 in test [3] (setting [9]).
Turning to `COc1cc([C@@H]2c3cc4c(cc3C(OC3O[C@@H]5COC(C)O[C@H]5[C@H](O)[C@H]3O)C3COC(=O)[C@@H]32)OCO4)cc(OC)c1O` (stereo partly specified), the parasite load remaining in test [1] was 116% (inactive) and 63.3% (inactive). The viability in test [1] is 71.1% and 87.6%. Also, the red/green cell ratio (normalised) in test [2] was 0.85 (inactive). Further, the normalised cell number stood at 0.36 in test [2] (setting [4]) and 0.31 in test [2] (setting [5]). The fold change in test [3] (setting [6]) was 0.832 (inactive); in test [3] (setting [7]), 1.86. Besides, the results for the cell count in test [3] (setting [8]) and in test [3] (setting [9]) were 3220 and 3870, respectively.
Regarding `C=C(NC(=O)C(=C)NC(=O)c1csc(C2=NC3c4csc(n4)C4NC(=O)c5csc(n5)C(C(C)(O)C(C)O)NC(=O)C5CSC(=N5)C(=CC)NC(=O)C(C(C)O)NC(=O)c5csc(n5)C3(CC2)NC(=O)C(C)NC(=O)C(=C)NC(=O)C(C)NC(=O)C(C(C)CC)NC2C=Cc3c(C(C)O)cc(nc3C2O)C(=O)OC4C)n1)C(N)=O` (stereo unspecified), in test [1], the parasite load remaining was 64.9% (inactive) and 23.2% (inactive). Also, in test [1], the viability is 75.8% and 108%. Besides, the red/green cell ratio (normalised) in test [2] was 0.94 (inactive). Also, the normalised cell number in test [2] (setting [4]) turned out to be 0.8; in test [2] (setting [5]), 0.75. Moreover, the figures for the fold change in test [3] (setting [6]) and in test [3] (setting [7]) were 0.829 (inactive) and 1.94, respectively. In addition, the cell count turned out to be 9190 in test [3] (setting [8]) and 11100 in test [3] (setting [9]).
`CC(C)CCCC(C)[C@H]1CCC2C3CC=C4C[C@@H](O)CC[C@]4(C)C3CC[C@@]21C` (stereo partly specified): the parasite load remaining in test [1] is 39.9% (inactive). For the same compound, the viability in test [1] came out at 101%. In addition, in test [2], the red/green cell ratio (normalised) was 1.04 (inactive). Also, the normalised cell number in test [2] (setting [4]) stood at 1.14; in test [2] (setting [5]), 1.19. Further, the figures for the fold change in test [3] (setting [6]) and in test [3] (setting [7]) were 0.96 (inactive) and 2.49, respectively. Moreover, the cell count worked out at 12300 in test [3] (setting [8]) and 12900 in test [3] (setting [9]).
Turning to `O=C1[C@H](CCC(O)c2ccc(F)cc2)[C@@H](c2ccc(O)cc2)N1c1ccc(F)cc1` (stereo partly specified), the parasite load remaining in test [1] is 127% (inactive) and 58.1% (inactive). Further, the viability in test [1] was 82.3% and 90.7%. For the same compound, in test [2], the red/green cell ratio (normalised) was 1.19 (inactive). Further, the figures for the normalised cell number in test [2] (setting [4]) and in test [2] (setting [5]) were 0.87 and 1.03, respectively. Besides, the fold change was 0.905 (inactive) in test [3] (setting [6]) and 1.79 in test [3] (setting [7]). Also, the results for the cell count in test [3] (setting [8]) and in test [3] (setting [9]) were 11700 and 12900, respectively.
Take `O=C(OC[C@H]1O[C@H](OC(=O)c2cc(O)c(O)c(OC(=O)c3cc(O)c(O)c(O)c3)c2)[C@H](OC(=O)c2cc(O)c(O)c(OC(=O)c3cc(O)c(O)c(O)c3)c2)[C@@H](OC(=O)c2cc(O)c(O)c(OC(=O)c3cc(O)c(O)c(O)c3)c2)[C@@H]1OC(=O)c1cc(O)c(O)c(OC(=O)c2cc(O)c(O)c(O)c2)c1)c1cc(O)c(O)c(OC(=O)c2cc(O)c(O)c(O)c2)c1`: in test [1], the parasite load remaining is 58.2% (inactive) and 73.8% (inactive). Moreover, in test [1], the viability was 119% and 101%. Further, the red/green cell ratio (normalised) in test [2] was 1.23 (inactive). For the same compound, the values for the normalised cell number in test [2] (setting [4]) and in test [2] (setting [5]) were 1.24 and 1.52, respectively. Besides, the fold change was 0.602 (active) in test [3] (setting [6]) and 1.46 in test [3] (setting [7]). The cell count amounted to 4260 in test [3] (setting [8]) and 7070 in test [3] (setting [9]).

Usually viability stands for a read-out of living cells in per cent, often relative to untreated cells.
